# According to PubChem BioAssay:
# For part of these data: Potency and affinity values are given separately. The source made the active and inactive calls.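 How the source made its calls, unless noted: active means membrane potential signal rise above negative control mean plus 3 SD in both duplicates, also active in the earlier TRPC4 screen; inactive means the rest.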
# Legend:
# [1] = tested on: TRPC4 beta (transient receptor potential cation channel C4), mouse; assay: TRPC4 cation channel opening, retest – cell-based, Fluo4 calcium, HEK293 TRPC4beta/mu-opioid, duplicates, 10 µM, confirmation (AID 2426;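 active means fluorescence ratio normalized to control raised more than 50% in primary screen plus both repeat runs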;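 on activation: percent rise of integrated ratio over buffer wells lacking compound which define 0%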); details: Fluo4 calcium fluorescence, at 10 µM; hits give high values
# [2] = tested on: transient receptor potential cation channel C4 beta (TRPC4), mouse; assay: TRPC4 cation channel opening, second retest – cell-based, second round, Fluo4, HEK293 TRPC4beta/mu-opioid, 1 µM, confirmation (AID 2461;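 active means primary screen active and over 50% activation in each of two duplicate runs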;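 on activation: 0% = wells without test compound as baseline of integrated fluorescence ratio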); details: Fluo4 calcium fluorescence, at 1 µM; hits give high values
# [3] = tested on: TRPC4 (transient receptor potential cation channel C4 beta), mouse; assay: potentiation of DAMGO EC20 TRPC4 response – cell-based, second round, Fluo-4, HEK293 TRPC4beta/mu-opioid, 1 µM, confirmation (AID 2554;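 active means primary screen hit whose fluorescence ratio, in both repeats, exceeds the weak agonist control mean by 3 SD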); details: DAMGO EC20, Fluo-4 calcium flux, at 1 µM; hits give high values
# [4] = tested on: TRPC4 beta (transient receptor potential cation channel C4), mouse; assay: potentiation of DAMGO EC20 TRPC4 response – cell-based, Fluo-4, HEK293 TRPC4beta/mu-opioid, confirmation (AID 2555;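 active means primary screen hit whose calcium fluorescence ratio, in both repeats, exceeds the weak agonist control mean by 3 SD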); details: DAMGO EC20, Fluo-4 calcium flux, at 10 µM; hits give high values
# [5] = molecular target: Short transient receptor potential channel 4 (Mus musculus) (UniProt Q9QUQ5); assay: blockers of DAMGO-evoked TRPC4 calcium flux – cell-based, Fluo4, HEK293 TRPC4beta/mu-opioid, confirmation (AID 2636;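 active means calcium signal cut by more than 3 SD below the full-agonist control yet still positive, in both repeats and the earlier primary screen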); details: at 10 µM; hits give high values
# [6] = molecular target: Short transient receptor potential channel 4 (Mus musculus) (UniProt Q9QUQ5); assay: blockers of DAMGO-evoked TRPC4 calcium flux – cell-based, second round, Fluo4, HEK293 TRPC4beta/mu-opioid, 1 µM, confirmation (AID 2637;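 active means calcium signal ratio cut to more than 3 SD under the fully stimulated control mean yet still positive, in both repeats and the primary screen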;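 on inhibition: percent of integrated ratio relative to wells lacking test compound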); details: at 1 µM; hits give high values
# [7] = molecular target: Short transient receptor potential channel 4 (Mus musculus) (UniProt Q9QUQ5); assay: potentiation of DAMGO-evoked TRPC4 calcium signal – cell-based, HEK293 TRPC4/mu-opioid, Fluo-4 calcium, EC20 DAMGO, dose response (AID 434941;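 active means earlier screen potentiator hit that boosts the TRPC4 ion channel at some dose, with a dose response; inactive means no potentiation, no dose response, or not a prior hit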;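 further: calcium entry triggered by an EC20 dose of DAMGO at the co-expressed mu-opioid receptor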)
# [8] = molecular target: Short transient receptor potential channel 6 (Mus musculus) (UniProt Q61143); assay: TRPC6 blockade by TRPC4 inhibitor hits – cell-based, HEK293, membrane potential dye, duplicate, selectivity assay for TRPC4 inhibitor project, confirmation (AID 434948;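 active means active in primary screen and both duplicates, each dropping signal beyond three positive-control SD with fluorescence still positive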); details: HEK293 TRPC6, membrane potential dye fluorescence, at 10 µM, stimulated with maximal-effect acetylcholine; hits give high values
# [9] = molecular target: Short transient receptor potential channel 6 (Mus musculus) (UniProt Q61143); assay: TRPC6 opening by TRPC4 activator hits – cell-based, HEK293, membrane potential dye, duplicate, selectivity assay for TRPC4 activator project, confirmation (AID 434950); details: HEK293 TRPC6, membrane potential fluorescence, at 10 µM; activation: hits give high values; outcome: activation;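 on activation: 0% = buffer only wells and 100% = acetylcholine maximal-effect wells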
# [10] = molecular target: Short transient receptor potential channel 6 (Mus musculus) (UniProt Q61143); assay: positive modulators of mouse TRPC6 channel – HEK293 cells, membrane potential dye, duplicate, selectivity assay for TRPC4 potentiator project, confirmation (AID 434952;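 active means compound raising the membrane signal above positive-control mean plus 3 SD in both repeats, and a primary screen hit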); details: HEK293 TRPC6, membrane potential dye fluorescence, at 10 µM, maximal acetylcholine added after compound; hits give high values
# [11] = molecular target: Short transient receptor potential channel 4 (Mus musculus) (UniProt Q9QUQ5); assay: calcium flux activators in TRPC4/5HT1a cells, counter-screen for TRPC4 activator project, cell-based, second counter screen, HEK293 TRPC4/5HT1a, Fluo-4 (AID 434977;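 active means calcium signal rise above buffer-control mean plus 5 SD in both duplicates, and also a hit in the primary screen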;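 on activation: plate controls were assay buffer for no effect and maximal serotonin response for full effect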); details: Fluo-4 calcium flux, at 10 µM; hits give high values
# [12] = serotonin-gated TRPC4 signal block – cell-based, second counter screen, HEK293 TRPC4/5HT1a, Fluo-4, counter-screen for TRPC4 inhibitor project, confirmation (AID 434978;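 active means primary screen active whose calcium signal fell more than 3 SD beyond the full-serotonin control mean in both duplicate plates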;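 on outcome: serotonin given first at submaximal then at maximal dose after compound preincubation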); details: Fluo-4 calcium flux, at 10 µM, serotonin added to trigger calcium flux; hits give high values
# [13] = tested on: TRPC4 (mouse), co-expressed with 5HT1a in HEK293; assay: enhancement of serotonin-evoked TRPC4 response – cell-based, second counter screen, HEK293 TRPC4/5HT1a, Fluo-4, counter-screen for TRPC4 potentiator project, confirmation (AID 434979;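 active means signal rise over 3 SD above mean of control wells given weak agonist, in both repeats and first screen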); details: Fluo-4 calcium flux, at 10 µM, serotonin added at its EC20 dose; hits give high values
# [14] = nonspecific calcium rise without TRPC4 – cell-based, HEK293 mu-opioid receptor line, counter-screen for TRPC4 activator project, confirmation (AID 449723;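 active means hit in primary screen, with calcium signal over 5 SD above buffer well mean in both duplicates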;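 further: counter screen cells carry the mu-opioid receptor alone and lack TRPC4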); details: HEK293 mu-opioid cells, Fluo-4 calcium fluorescence, at 10 µM; hits give high values
# [15] = nonspecific potentiation of DAMGO calcium response – cell-based, HEK293 mu-opioid receptor line, counter-screen for TRPC4 allosteric potentiator project, confirmation (AID 449724;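 active means calcium signal rise more than 3 SD above the low-dose agonist control mean, in both duplicate plates and the primary screen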); details: HEK293 mu-opioid receptor cells, Fluo-4 calcium flux, at 10 µM, compound added before EC20 DAMGO stimulus; hits give high values
# Chain of Short transient receptor potential channel 6 (Mus musculus) (Q61143 whole entry, looked up): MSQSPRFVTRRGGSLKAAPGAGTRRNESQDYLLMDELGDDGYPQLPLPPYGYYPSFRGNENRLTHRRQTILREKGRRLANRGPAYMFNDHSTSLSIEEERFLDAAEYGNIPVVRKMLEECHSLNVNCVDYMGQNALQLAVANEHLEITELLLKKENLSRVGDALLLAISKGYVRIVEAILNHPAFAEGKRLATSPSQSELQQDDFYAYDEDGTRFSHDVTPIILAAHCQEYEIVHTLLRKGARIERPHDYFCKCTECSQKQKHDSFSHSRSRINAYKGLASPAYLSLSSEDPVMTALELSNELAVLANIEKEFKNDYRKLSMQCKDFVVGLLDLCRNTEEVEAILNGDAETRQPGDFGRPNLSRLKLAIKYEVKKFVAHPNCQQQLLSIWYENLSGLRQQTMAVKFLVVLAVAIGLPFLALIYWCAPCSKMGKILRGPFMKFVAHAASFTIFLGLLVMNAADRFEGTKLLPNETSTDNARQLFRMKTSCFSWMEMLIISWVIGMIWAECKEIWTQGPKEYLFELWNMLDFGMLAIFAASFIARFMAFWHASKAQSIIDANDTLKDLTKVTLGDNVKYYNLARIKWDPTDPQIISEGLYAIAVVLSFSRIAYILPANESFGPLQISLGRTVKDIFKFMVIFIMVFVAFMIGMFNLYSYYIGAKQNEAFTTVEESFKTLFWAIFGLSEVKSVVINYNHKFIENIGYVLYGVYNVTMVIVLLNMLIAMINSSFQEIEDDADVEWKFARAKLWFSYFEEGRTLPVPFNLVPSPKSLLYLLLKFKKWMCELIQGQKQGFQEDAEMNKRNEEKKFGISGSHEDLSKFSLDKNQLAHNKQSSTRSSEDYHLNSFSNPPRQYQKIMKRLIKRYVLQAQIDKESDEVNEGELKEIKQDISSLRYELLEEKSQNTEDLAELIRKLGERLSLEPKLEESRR
# Chain of Short transient receptor potential channel 4 (Mus musculus) (Q9QUQ5 whole entry, looked up): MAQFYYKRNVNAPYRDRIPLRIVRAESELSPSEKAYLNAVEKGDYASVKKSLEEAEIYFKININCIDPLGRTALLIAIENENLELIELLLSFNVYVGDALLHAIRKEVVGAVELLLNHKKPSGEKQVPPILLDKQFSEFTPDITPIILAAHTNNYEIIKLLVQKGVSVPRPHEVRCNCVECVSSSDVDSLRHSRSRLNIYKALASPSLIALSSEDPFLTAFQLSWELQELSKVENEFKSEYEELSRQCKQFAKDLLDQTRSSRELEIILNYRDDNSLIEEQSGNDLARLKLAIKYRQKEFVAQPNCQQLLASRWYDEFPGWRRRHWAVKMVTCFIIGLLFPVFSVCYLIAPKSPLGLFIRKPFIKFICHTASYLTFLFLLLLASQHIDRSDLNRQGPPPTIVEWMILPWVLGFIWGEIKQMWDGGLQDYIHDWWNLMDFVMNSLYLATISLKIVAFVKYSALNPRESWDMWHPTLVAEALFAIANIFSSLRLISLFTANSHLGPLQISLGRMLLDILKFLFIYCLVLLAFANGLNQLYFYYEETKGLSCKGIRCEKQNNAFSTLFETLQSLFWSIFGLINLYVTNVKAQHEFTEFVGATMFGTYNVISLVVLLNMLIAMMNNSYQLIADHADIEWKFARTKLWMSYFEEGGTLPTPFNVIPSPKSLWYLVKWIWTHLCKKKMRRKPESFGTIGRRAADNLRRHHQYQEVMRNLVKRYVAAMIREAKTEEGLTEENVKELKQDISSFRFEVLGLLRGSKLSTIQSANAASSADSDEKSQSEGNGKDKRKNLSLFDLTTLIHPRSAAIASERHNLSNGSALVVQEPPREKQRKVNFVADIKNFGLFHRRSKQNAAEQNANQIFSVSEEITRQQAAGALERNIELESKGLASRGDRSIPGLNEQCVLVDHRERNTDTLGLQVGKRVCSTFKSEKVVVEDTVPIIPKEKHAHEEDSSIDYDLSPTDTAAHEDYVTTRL
smiles,measurement,setting,value
Cc1ccccc1OCC(O)Cn1c(=N)n(Cc2ccccc2)c2ccccc21 (stereo not given),activation,[1],70% (active)
same,outcome,[2],inactive
same,outcome,[3],inactive
same,outcome,[4],inactive
same,inhibition,[5],84% (active)
same,outcome,[6],inactive
same,outcome,[7],inactive
same,inhibition,[8],39.5% (active)
same,activation,[9],52.5% (active)
same,outcome,[10],inactive
same,activation,[11],9.48% (active)
same,inhibition,[12],38% (active)
same,outcome,[13],inactive
same,activation,[14],18.7% (active)
same,outcome,[15],inactive
COc1ccc2nc(NS(=O)(=O)c3ccc(NC(C)=O)cc3)sc2c1,outcome,[1],inactive
same,outcome,[2],inactive
same,outcome,[3],inactive
same,outcome,[4],inactive
same,inhibition,[5],73% (active)
same,outcome,[6],inactive
same,outcome,[7],inactive
same,outcome,[8],inactive
same,activation,[9],37.5% (active)
same,outcome,[10],inactive
same,outcome,[11],inactive
same,outcome,[12],inactive
same,outcome,[13],inactive
same,outcome,[14],inactive
same,outcome,[15],inactive
Clc1ccc(COn2c(-c3ccc(Cl)cc3Cl)nc3ncccc32)cc1,activation,[1],74% (active)
same,outcome,[2],inactive
same,outcome,[3],inactive
same,outcome,[4],inactive
same,outcome,[5],inactive
same,outcome,[6],inactive
same,outcome,[7],inactive
same,outcome,[8],inactive
same,activation,[9],54% (active)
same,outcome,[10],inactive
same,outcome,[11],inactive
same,outcome,[12],inactive
same,outcome,[13],inactive
same,outcome,[14],inactive
same,outcome,[15],inactive
CN(C)C(CNC(=O)c1ccc(C(F)(F)F)cc1)c1ccco1 (stereo not given),activation,[1],55% (active)
same,outcome,[2],inactive
same,outcome,[3],inactive
same,outcome,[4],inactive
same,inhibition,[5],96% (active)
same,inhibition,[6],92% (active)
same,outcome,[7],inactive
same,outcome,[8],inactive
same,activation,[9],28.5% (active)
same,outcome,[10],inactive
same,outcome,[11],inactive
same,outcome,[12],inactive
same,outcome,[13],inactive
same,outcome,[14],inactive
same,outcome,[15],inactive
CCOC(=O)C1(CC2CC2)CCN(Cc2ccc3cccc(F)c3n2)CC1,activation,[1],129% (active)
same,outcome,[2],inactive
same,outcome,[3],inactive
same,outcome,[4],inactive
same,inhibition,[5],89% (active)
same,outcome,[6],inactive
same,outcome,[7],inactive
same,outcome,[8],inactive
same,activation,[9],50.5% (active)
same,outcome,[10],inactive
same,activation,[11],19.5% (active)
same,inhibition,[12],30.9% (active)
same,outcome,[13],inactive
same,outcome,[14],inactive
same,outcome,[15],inactive
COc1ccc(CCN(C)CCN2C(=O)c3ccccc3C2=O)cc1OC,activation,[1],252% (active)
same,activation,[2],103% (active)
same,outcome,[3],inactive
same,outcome,[4],inactive
same,outcome,[5],inactive
same,inhibition,[6],43% (active)
same,outcome,[7],inactive
same,outcome,[8],inactive
same,outcome,[9],inactive
same,outcome,[10],inactive
same,activation,[11],96.5% (active)
same,inhibition,[12],1.2% (active)
same,outcome,[13],inactive
same,outcome,[14],inactive
same,outcome,[15],inactive
CCc1ccc(C(CNc2nc(C(F)(F)F)nc3ccccc23)N(C)C)cc1 (stereo not given),outcome,[1],inactive
same,outcome,[2],inactive
same,outcome,[3],inactive
same,outcome,[4],inactive
same,outcome,[5],inactive
same,outcome,[6],inactive
same,outcome,[7],inactive
same,outcome,[8],inactive
same,outcome,[9],inactive
same,outcome,[10],inactive
same,outcome,[11],inactive
same,outcome,[12],inactive
same,outcome,[13],inactive
same,outcome,[14],inactive
same,outcome,[15],inactive
CN(C)CCCN(C(=O)c1ccc(S(=O)(=O)N(C)C)cc1)c1nc2ccc(F)cc2s1,activation,[1],59% (active)
same,outcome,[2],inactive
same,outcome,[3],inactive
same,outcome,[4],inactive
same,outcome,[5],inactive
same,inhibition,[6],37% (active)
same,outcome,[7],inactive
same,outcome,[8],inactive
same,outcome,[9],inactive
same,outcome,[10],inactive
same,outcome,[11],inactive
same,outcome,[12],inactive
same,outcome,[13],inactive
same,outcome,[14],inactive
same,outcome,[15],inactive
CCn1cc(CN2CCC(n3nccc3NC(=O)CCCc3ccccc3)CC2)cn1,outcome,[1],inactive
same,outcome,[2],inactive
same,outcome,[3],inactive
same,outcome,[4],inactive
same,inhibition,[5],95% (active)
same,inhibition,[6],58% (active)
same,outcome,[7],inactive
same,outcome,[8],inactive
same,activation,[9],36% (active)
same,outcome,[10],inactive
same,outcome,[11],inactive
same,outcome,[12],inactive
same,outcome,[13],inactive
same,outcome,[14],inactive
same,outcome,[15],inactive
O=C(C[n+]1cc2ccccc2c2ccccc21)c1ccccc1,activation,[1],212% (active)
same,outcome,[2],inactive
same,outcome,[3],inactive
same,outcome,[4],inactive
same,inhibition,[5],94% (active)
same,outcome,[6],inactive
same,outcome,[7],inactive
same,inhibition,[8],29.5% (active)
same,outcome,[9],inactive
same,outcome,[10],inactive
same,activation,[11],27.6% (active)
same,inhibition,[12],33.5% (active)
same,outcome,[13],inactive
same,outcome,[14],inactive
same,outcome,[15],inactive
OCC1(CC2CCCCO2)CCN(Cc2nc3ccccc3[nH]2)CC1 (stereo not given),outcome,[1],inactive
same,outcome,[2],inactive
same,outcome,[3],inactive
same,outcome,[4],inactive
same,inhibition,[5],67% (active)
same,outcome,[6],inactive
same,outcome,[7],inactive
same,outcome,[8],inactive
same,activation,[9],26.5% (active)
same,outcome,[10],inactive
same,outcome,[11],inactive
same,outcome,[12],inactive
same,outcome,[13],inactive
same,outcome,[14],inactive
same,outcome,[15],inactive
O=C(NC1CC1)C1=C[C@H](C2CCCCC2)C[C@H](OCc2ccc(CO)cc2)O1,activation,[1],337% (active)
same,outcome,[2],inactive
same,outcome,[3],inactive
same,outcome,[4],inactive
same,inhibition,[5],75% (active)
same,outcome,[6],inactive
same,outcome,[7],inactive
same,outcome,[8],inactive
same,activation,[9],41% (active)
same,outcome,[10],inactive
same,activation,[11],131% (active)
same,inhibition,[12],9.94% (active)
same,outcome,[13],inactive
same,outcome,[14],inactive
same,outcome,[15],inactive
C/C=C(\C)CN1CCC(n2nccc2NC(=O)CCc2ccccc2)CC1,outcome,[1],inactive
same,outcome,[2],inactive
same,outcome,[3],inactive
same,outcome,[4],inactive
same,inhibition,[5],97% (active)
same,inhibition,[6],86% (active)
same,outcome,[7],inactive
same,outcome,[8],inactive
same,activation,[9],58.5% (active)
same,outcome,[10],inactive
same,outcome,[11],inactive
same,outcome,[12],inactive
same,outcome,[13],inactive
same,outcome,[14],inactive
same,outcome,[15],inactive
COc1ccccc1NS(=O)(=O)c1cccc(C(=O)NC2CCN(Cc3ccccc3)CC2)c1,activation,[1],90% (active)
same,outcome,[2],inactive
same,outcome,[3],inactive
same,outcome,[4],inactive
same,outcome,[5],inactive
same,inhibition,[6],72% (active)
same,outcome,[7],inactive
same,outcome,[8],inactive
same,activation,[9],38.5% (active)
same,outcome,[10],inactive
same,outcome,[11],inactive
same,outcome,[12],inactive
same,outcome,[13],inactive
same,outcome,[14],inactive
same,outcome,[15],inactive
